This is a sample that favours compounds with a hit; in the whole collection about 1.5% have one here.
F508del corr: correctors of CFTR F508del function in bronchial epithelial cells. CFBE cells, YFP halide quenching; stimulated with forskolin plus potentiator P3; % fluorescence drop versus neutral controls. activity (quench increase), % at 7.58 µM. 350,000 compounds, 0.36% hits. AID 720511;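 active = mean added fluorescence quench of at least 8% versus neutral control, with both replicates also reaching 8%; inconclusive = only one of the mean or replicate conditions met; inactive = mean below 8% and not both replicates reaching 8%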;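 note: cells transiently co-express mutant CFTR-F508del with the halide-sensitive YFP; corrector assay measuring rescue of mutant channel to the surface after 24 h compound exposure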
PvdQ acylase: P. aeruginosa PvdQ acylase inhibition. purified PvdQ acylase, fluorescence plate reader. 340,000 compounds, 0.063% hits. AID 488965. inhibition, % at 10 µM; in the data active = inhibition above about 30%, passing the limit was not always enough; inconclusive = no clear call, values can overlap the other calls;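 note: 0% = vehicle neutral wells and 100% = reference inhibitor wells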
RAD52 inh: blocks human RAD52 DNA annealing. recombinant RAD52 DNA annealing, FRET fluorescence. AID 651710. P43351. 360,000 compounds, 0.46% hits. inhibition, % at 18.7 µM;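 active = every replicate showing at least 50% inhibition; inconclusive = mean inhibition at least 50% but not in every replicate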
Target sequence (P43351 whole entry, looked up): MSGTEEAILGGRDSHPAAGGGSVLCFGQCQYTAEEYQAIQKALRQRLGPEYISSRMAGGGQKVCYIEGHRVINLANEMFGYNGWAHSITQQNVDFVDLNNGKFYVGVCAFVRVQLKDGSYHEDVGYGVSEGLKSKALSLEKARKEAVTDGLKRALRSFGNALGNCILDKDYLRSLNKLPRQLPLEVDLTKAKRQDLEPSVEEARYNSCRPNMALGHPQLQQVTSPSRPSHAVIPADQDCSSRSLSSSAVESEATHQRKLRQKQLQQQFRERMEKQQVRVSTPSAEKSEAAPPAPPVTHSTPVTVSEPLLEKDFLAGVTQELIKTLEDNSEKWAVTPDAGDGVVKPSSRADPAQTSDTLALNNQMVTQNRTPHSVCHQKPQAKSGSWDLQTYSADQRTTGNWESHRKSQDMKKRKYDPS
N-glyco inh: blocks N-linked glycosylation in D54 reporter cells; D54 ERlucT glycosylation luciferase reporter, 24 h; percent of 100 nM tunicamycin response; reporter increase, % at 12.5 µM; 360,000 compounds, 0.23% hits;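 active = mean luciferase reporter signal, scaled so untreated is 0 and the glycosylation-blocking control 100, at or above a set limit in every replicate; inconclusive = mean reaches the limit but not every replicate does; inactive = mean below the limit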;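 note: luciferase carries N-glycosylation sites so blocking glycosylation raises the light; 0% = median of neutral control wells and 100% = median of 100 nM tunicamycin wells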
RAD54 branch: RAD54 (human) branch migration inhibition. Q92698. RAD54 Holliday junction branch migration, FAM/BHQ fluorescence. inhibition, % at 10.4 µM. 360,000 compounds, 0.14% hits. AID 602329;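 active = mean normalized replicate activity at least 40 and at least half of replicates scoring 40 or more; inconclusive = only one of the two criteria met; inactive = mean below 40 and under half of replicates reaching 40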;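 note: 0% = median of neutral control wells and 100% = median of positive control wells; inhibitors cause a drop in the FAM fluorescence signal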
dFosB act: activators of mouse delta FosB homodimer | P13346 | purified delta FosB, TAMRA-CDK5 oligo fluorescence polarization; percent of positive-control signal above neutral wells | activation, % at 25 µM | 340,000 compounds, 0.99% hits | AID 493131;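 active = mean activation above about 17%, with every replicate also reaching it, limit read from the data, passing the limit was not always enough; inconclusive = only one of the two conditions met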
Target sequence (P13346 whole entry, looked up): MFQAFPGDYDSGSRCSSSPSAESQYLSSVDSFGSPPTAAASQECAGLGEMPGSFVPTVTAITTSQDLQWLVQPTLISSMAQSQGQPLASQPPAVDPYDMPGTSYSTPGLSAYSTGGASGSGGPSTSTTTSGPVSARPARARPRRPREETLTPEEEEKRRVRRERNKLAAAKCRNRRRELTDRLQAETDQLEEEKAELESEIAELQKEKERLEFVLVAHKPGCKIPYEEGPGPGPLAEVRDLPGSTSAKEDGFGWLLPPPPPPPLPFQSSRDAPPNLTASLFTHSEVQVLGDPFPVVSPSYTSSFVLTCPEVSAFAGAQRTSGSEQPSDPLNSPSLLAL
Rad54 DNA ctr: binds DNA, flagging false Rad54 inhibitor hits; AC50, µM (top dose mostly 35 µM), without a hit: top-dose activity change, negative = DNA binding; AID 651673; shares compounds with RAD54 branch; Acridine orange-DNA displacement, fluorescence polarization, 20 min; 460 compounds, 8% hits;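 active = signal drop giving an AC50 within twice the top valid tested concentration of each sample, actives reach about 35 µM in these data; inactive = activity opposite to expected, plus the rest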;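 note: polarization loss reports compound binding to salmon sperm DNA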
The depositor's hits bear a star; i = inactive; u = inconclusive; x = not tested or not shown.

SMILES | F508del corr | PvdQ acylase | RAD52 inh | N-glyco inh | RAD54 branch | dFosB act | Rad54 DNA ctr
OC1CCCN(Cc2c3ccccc3cc3ccccc23)C1 (stereo unspecified) | x | 5.0 | x | u | 93.1* | u | i
CN1CCN(c2nc(-c3ccccn3)nc3ccccc23)CC1 | x | -8.5 | x | 0.9 | u | -14.6 | 8.8%
CCCCN1C(N)=NC[C@@H]1Cc1ccc(O)cc1 | -2.8 | -7.1 | -4.3 | -0.3 | -6.1 | -6.7 | x
Cc1ccc2c(c1)c1nc3ccccc3nc1n2CCN1CCOCC1 | x | 10.9 | x | 6.6 | 63.4* | -46.4 | 2.0%
CCN(CC)CCNc1ccc(CO)c2oc3ccccc3c(=O)c12 | 7.2 | x | 47.5 | 43.4* | 80.2* | x | -23.0%
COc1ccc(CN(C)C[C@H]2OCCCC[C@H](C)Oc3ccc(NS(=O)(=O)c4ccc(Cl)cc4)cc3C(=O)N([C@H](C)CO)C[C@@H]2C)cc1 | 2.7 | x | 49.2 | x | 5.4 | x | x
Cc1ccc(-c2csc3nc4c5ccccc5c(NCCCN(C)C)nn4c(=O)c23)cc1 | -0.6 | -3.2 | 97.1* | -5.4 | 53.1* | 0.6 | -17.2%
O=C(C[C@H]1C=C[C@H](NC(=O)C2CCC2)[C@H](CO)O1)NCc1ccncc1 | 0.2 | x | 0.7 | x | -0.4 | x | x
O=C1[C@@H]2Cc3c([nH]c4ccccc34)C(c3ccccc3)N2C(=O)CN1C1CCN(Cc2ccccc2)CC1 (stereo partly specified) | 2.7 | -4.3 | -12.8 | -1.2 | 4.9 | 3.4 | x
CN1CCN(c2nc(-c3cccnc3)nc3ccccc23)CC1 | 3.6 | -5.8 | -4.4 | 10.2 | 57.4* | -23.2 | -19.7%
CN1CCN(CCNC(=O)c2cc3c(=O)n(C)c4ccccc4c3n2C)CC1 | 1.9 | 10.4 | 19.5 | 8.7 | 63.6* | -21.5 | 0.4%
COc1ccc(Nc2nc(NCc3ccco3)nc(N)c2[N+](=O)[O-])cc1 | -1.1 | x | -7.9 | -1.7 | -5.3 | x | x
COc1cc2ccccc2cc1C(=O)Nc1sc2c(c1C(N)=O)CCN(C(C)C)C2 | -1.9 | 14.4 | -16.0 | -16.6 | 81.4* | -14.9 | -22.8%
Cc1ccc(S(=O)(=O)Nc2ccc3c(c2)C(=O)N([C@H](C)CO)C[C@H](C)[C@@H](CN(C)CC2CCCCC2)OCCCC[C@@H](C)O3)cc1 | 1.0 | x | 23.4 | x | -1.5 | x | x
Cc1ccc(NC(=O)CNC(=O)c2sc3ccccc3c2Cl)nc1 | -1.3 | -12.8 | -5.4 | -1.5 | -5.8 | -1.3 | x
C[C@H](CO)N1C[C@H](C)[C@@H](CN(C)Cc2ccc(C(=O)Nc3ccccc3N)cc2)Oc2ccc(NC(=O)CCN3CCOCC3)cc2C1=O | -0.6 | x | 2.9 | x | x | x | x
COc1ccc(NC(=O)N(C)C[C@H]2Oc3cc(-c4cccc(C(=O)N(C)C)c4)ccc3S(=O)(=O)N([C@@H](C)CO)C[C@H]2C)cc1 | 0.9 | x | -6.8 | x | x | x | x
CCOC(=O)c1cnc(SCC(=O)Nc2cc(OC)cc(OC)c2)nc1N | x | -14.7 | x | -3.9 | 1.4 | -0.5 | x
CC=Cc1ccc2n(c1=O)C[C@@H]1[C@@H](CO)[C@H](C(=O)NCc3cc(F)cc(F)c3)[C@H]2N1S(C)(=O)=O (mixture of isomers) | x | x | 9.4 | x | 13.6 | x | x
O=C(C[C@H]1C=C[C@@H](NC(=O)Nc2cc(F)ccc2F)[C@H](CO)O1)NCc1ccncn1 | -3.3 | x | -2.4 | x | -1.1 | x | x
COc1cc(-n2c(=O)c3ccccc3n(Cc3cccnc3)c2=O)cc(OC)c1OC | x | 5.1 | x | 1.3 | x | 8.2 | x
COc1ccc2c3c(n(C)c2c1)[C@@H](CO)N(Cc1ccc(Cl)cc1)CC31CCN(C(=O)NC(C)C)CC1 | 3.9 | x | -134.8 | x | x | x | x
Oc1ccc(CCNc2c3ccccc3nc3ccccc23)cc1O | 3.5 | -17.3 | 106.2* | 37.4* | 116.1* | 70.9* | 25.5µM*
C=CCNc1nc(Nc2ccc([N+](=O)[O-])cc2)nc(OC)n1 | x | -10.3 | x | -0.5 | 1.9 | 8.5 | x
CNc1nc(Nc2ccc([N+](=O)[O-])cc2)nc(OCC(F)(F)F)n1 | 0.9 | -11.7 | -12.0 | -5.9 | -8.6 | 0.3 | x
SMILES | F508del corr | PvdQ acylase | RAD52 inh | N-glyco inh | RAD54 branch | dFosB act | Rad54 DNA ctr
Cc1ccnc(Nc2nc(-c3sc(C)nc3C)cs2)c1 | -2.5 | -16.4 | -15.3 | 5.8 | u | -16.7 | -4.5%
Cc1nnc2c(N3CCN(CCO)CC3)nc3ccccc3n12 | -0.7 | -14.2 | 4.6 | 2.5 | u | 0.9 | -17.5%
COc1ccc(Nc2cc(C)nc3ccccc23)cc1 | -2.1 | 3.0 | 17.5 | -0.5 | 35.1 | 7.6 | x
O=C(N[C@H]1CC[C@H](CCn2cc(C3(O)CCCC3)nn2)O[C@@H]1CO)C1CCOCC1 | -0.2 | x | -5.2 | x | -11.7 | x | x
COCC(=O)Nc1ccc2c(c1)[C@@H]1C[C@H](CC(=O)NCc3ccccc3F)O[C@@H](CO)[C@@H]1O2 | 0.2 | x | 8.0 | x | 4.7 | x | x
C[C@@H]1CCCCO[C@H](CN(C)C(=O)c2ccncc2)[C@H](C)CN([C@@H](C)CO)C(=O)c2cc(NS(=O)(=O)c3cn(C)cn3)ccc2O1 | -2.8 | x | 6.1 | x | 4.3 | x | x
C[C@@H]1CN([C@@H](C)CO)C(=O)c2c(c3ccccc3n2C)-c2ccccc2CO[C@H]1CN(C)S(=O)(=O)c1ccsc1 | 2.4 | x | 17.7 | x | -5.1 | x | x
CCCNC(=O)N1CC2(CCN(C(=O)CN(C)C)CC2)c2c(n(C)c3cc(OC)ccc23)[C@H]1CO | -2.5 | x | 1.9 | x | x | x | x
O=C(COC(=O)c1cc([N+](=O)[O-])ccc1NCCO)Nc1ccc2c(c1)OCO2 | 2.9 | -1.3 | -8.9 | -2.0 | x | 2.9 | x
COc1ccc2nc(-c3ccc(N)cc3)[nH]c2c1 | x | -16.3 | x | -1.9 | 77.2* | 1.9 | -4.9%
CCCC#Cc1cnc2c(c1)C(=O)N([C@@H](C)CO)C[C@H](C)[C@H](CN(C)C(=O)c1ccc(F)cc1)O2 | 0.2 | x | 11.5 | x | -1.7 | x | x
COc1cc2[nH]c3c(=O)n(CCN4CCCCC4)cnc3c2cc1OC | x | 9.4 | x | 0.7 | 54.8* | 1.5 | -14.7%
CN1CCc2c(sc(NC(=O)c3ccc4ccccc4c3)c2C(N)=O)C1 | x | -4.5 | x | -11.8 | u | -17.8 | x
COc1ccc(OC)c2c(C)cc(NCCN3CCOCC3)nc12 | x | -14.7 | x | 4.7 | 53.8* | 9.2 | -9.9%
C[C@@H]1CN([C@H](C)CO)C(=O)Cc2cc(NC(=O)C3CCCCC3)ccc2O[C@H]1CN(C)Cc1ccc(C(=O)O)cc1 | 2.1 | x | 5.5 | x | -3.2 | x | x
CCOC(=O)c1c(NC(=O)c2ccc(S(=O)(=O)N3CCOCC3)cc2)sc2c1CCN(C(C)C)C2 | 0.0 | 0.1 | -241.5 | -1.2 | 79.1* | -13.4 | -10.5%
CCN1CCc2c(sc(NC(=O)c3ccc(S(=O)(=O)N4CCOCC4)cc3)c2C(=O)OC)C1 | x | -8.6 | x | -3.5 | 80.3* | -27.1 | -1.0%
Cc1cccc(Nc2nc(N)c([N+](=O)[O-])c(NCCO)n2)c1 | x | -3.0 | -7.4 | 2.6 | x | 0.3 | x
C[C@H]1CN([C@@H](C)CO)C(=O)c2cccc(NC(=O)Nc3ccc(F)cc3)c2O[C@@H]1CN(C)C | -0.9 | x | 3.4 | x | 1.9 | x | x
COc1cc(NCCCNC(C)C)c2nccc(C)c2c1 | -4.3 | -10.0 | 60.5* | -1.7 | 83.5* | 11.4 | -5.4%
